Results as given in PubChem BioAssay (Tox21).
Results filed as inconclusive are left out. Activity calls are given as the source filed them. Calls come from the whole dose curve; as a rule, active = well fitted activation curve with a large enough effect in the repeat runs; inconclusive = weak or mixed curves; inactive = flat fitted curve, though single readings scatter.

assay: A CellTox Green Cytotoxicity Assay to monitor cytotoxicity in HEK293 cells - 16 hour (AID 1224888); details: CellTox Green fluorescence; series mostly up to 76.8 µM; activity change: at the top concentration; note: nearly all actives have a fitted effect of over 35% in size
Source text: National Center for Advancing Translational Sciences [NCATS]
NIH Chemical Genomics Center [NCGC]
U.S. Environmental Protection Agency [EPA]
National Institutes of Environmental Health Sciences [NIEHS]
National Toxicology Program [NTP]
Cell-based models are critical for drug discovery. Determining the natural cytotoxic effects resulting from test compounds is an essential research activity. A CellTox Green Cytotoxicity Assay to monitor cytotoxicity in real time of continues cell culture during 40 hours of the compound treatment was used to screen Tox21 10K library compounds in Hek293 cells. CellTox Green Cytotoxicity Assay is a nonlytic, homogeneous, biofluorescent method to measure cytotoxicity in cell culture after experimental manipulation. The assay system uses a proprietary asymmetric cyanine dye that is excluded from viable cells but preferentially stains the dead cell's DNA. […] Viable cells produce no appreciable increases in fluorescence. Therefore, the fluorescence signal produced by the binding interaction with dead cell DNA is proportional to cytotoxicity.
The mixture of Hek293 cell suspension and reagents were dispensed at 600cells/6 ul/well in 1536-well tissue culture treated black solid bottom plates using a Multidrop dispenser. After the assay plates were incubated at a 37 C/5% CO2 incubator for 5 hours, 23 nL of compounds dissolved in DMSO, positive and negative controls was transferred to the assay plate by a pintool work station. The plates were incubated at 37 C for 40 hours. The fluorescence intensity were measured at 0h, 8h, 16h, 24h, 32h and 40h time points using ViewLux plate reader during compound treatment.
% is set by controls: 0 for no effect and ±100 for the full control effect.

SMILES	activity change	Potency
CCC(C(=O)OCCOCCN(CC)CC)c1ccccc1 (stereo not given)	-10.4% [at 35.3 µM, active compounds read high] (inactive)	–
O=C(CCC1CCN(Cc2ccccc2)CC1)c1ccc2c(c1)NCCCC2	19.9% [at 35.3 µM, active compounds read high] (inactive)	–
NCC1CCCC(CN)C1 (stereo not given)	4.41% (inactive)	–
O=S(=O)(c1ccccc1)c1ccc(Cl)cc1	-3.76% (inactive)	–
C/C=C/C=C/CCCCCCCO	-1.14% (inactive)	–
CCOCCn1c(C2CCN(CCc3ccc(C(C)(C)C(=O)O)cc3)CC2)nc2ccccc21	-13% [at 35.3 µM, active compounds read high] (inactive)	–
COCCOC	-9.49% (inactive)	–
CCCCCCCC/C=C\CCCCCCCC(=O)OC(CO)CO	-4.58% (inactive)	–
CCOC(=O)CC(=O)C(=O)OCC	12.2% (inactive)	–
O=S1OCCO1	1.88% (inactive)	–
CCC(Cc1ccccc1)(C(=O)c1ccc(N2CCOCC2)cc1)N(C)C (stereo not given)	8.49% (inactive)	–
COc1ccc(CCC(=O)c2c(O)cc(O[C@@H]3O[C@H](CO)[C@@H](O)[C@H](O)[C@H]3O[C@@H]3O[C@@H](C)[C@H](O)[C@@H](O)[C@H]3O)cc2O)cc1O	-1.71% (inactive)	–
C[Si]1(C)O[Si](C)(C)O[Si](C)(C)O1	-2.26% (inactive)	–
O=[N+]([O-])c1cccc(S(=O)(=O)NCCNS(=O)(=O)c2cccc([N+](=O)[O-])c2)c1	13.4% [at 35.3 µM, active compounds read high] (inactive)	–
OC/C(Br)=C(\Br)CO	-3.75% (inactive)	–
c1ccc(COCc2ccccc2)cc1	3.37% (inactive)	–
Cc1oncc1C(=O)Nc1ccc(C(F)(F)F)cc1	–	inactive
CCOC(=O)[C@@H](C)Oc1ccc(Oc2nc3ccc(Cl)cc3o2)cc1	0.595% (inactive)	–
O=C(/C=C/c1ccccc1)OCCCc1ccccc1	14.7% (inactive)	–
CC(C)(C)C(=O)C(Oc1ccc(Cl)cc1)n1ccnc1 (stereo not given)	-8.28% [at 35.3 µM, active compounds read high] (inactive)	–

SMILES	activity change	Potency
C=CC(C)(O)CCCC(C)CCCC(C)CCCC(C)C (stereo not given)	-10.7% (inactive)	–
Cc1cc(O)c(C(C)C)cc1Cl	–	inactive
CCC(C)=O	-6.58% (inactive)	–
COc1cc2c(cc1OC)-c1cc(=Nc3c(C)cc(C)cc3C)n(C)c(=O)n1CC2	20% [at 35.3 µM, active compounds read high] (inactive)	–
C[C@]12CCC(=O)C=C1C=C[C@@H]1[C@@H]2CC[C@@]2(C)[C@H]1CC[C@@]21CCC(=O)O1	-11.5% [at 35.3 µM, active compounds read high] (inactive)	–
CC(COc1ccc(C(C)(C)C)cc1)OS(=O)OCCCl (stereo not given)	6.1% (inactive)	–
Nc1ccc(S(=O)(=O)O)cc1	-0.455% (inactive)	–
CC(=O)[C@H]1CC[C@H]2[C@@H]3C=CC4=CC(=O)CC[C@@]4(C)[C@@H]3CC[C@]12C	1.01% [at 35.3 µM, active compounds read high] (inactive)	–
CC[C@@H]([C@H](C)O)n1ncn(-c2ccc(N3CCN(c4ccc(OC[C@@H]5CO[C@@](Cn6cncn6)(c6ccc(F)cc6F)C5)cc4)CC3)cc2)c1=O	-6.31% [at 35.3 µM, active compounds read high] (inactive)	–
CCN(CC)CCNC(=O)c1ccc(NC(C)=O)cc1	15.4% [at 35.3 µM, active compounds read high] (inactive)	–
CCOc1cc(N)c(Cl)cc1C(=O)NCC1CN(Cc2ccc(F)cc2)CCO1 (stereo not given)	7.21% [at 35.3 µM, active compounds read high] (inactive)	–
O=C(Nc1ccc([N+](=O)[O-])cc1)Nc1ccc([N+](=O)[O-])cc1	0.432% [at 35.3 µM, active compounds read high] (inactive)	–
CCOC(=O)/C=C/C(=O)O	10.8% (inactive)	–
NC(=O)Cn1c(=O)cc(CCN2CCN(c3nccc4sccc34)CC2)c2ccc(F)cc21	0.143% (inactive)	–
O=C(C(=O)c1ccccc1)c1ccccc1	4.95% (inactive)	–
CN(C)CCOC1=Cc2ccccc2Sc2ccc(Cl)cc21	6.14% [at 35.3 µM, active compounds read high] (inactive)	–
C1COCO1	2.72% (inactive)	–
C/C=C(\C)C(=O)OCCC(C)CCC=C(C)C (stereo not given)	-7.42% (inactive)	–
Fc1c(F)c(F)c(Br)c(F)c1F	-8.12% (inactive)	–
CCCCC(=O)O[C@]1(C(=O)CO)[C@@H](C)C[C@H]2[C@@H]3CCC4=CC(=O)C=C[C@]4(C)[C@@]3(F)[C@@H](O)C[C@@]21C	-1.25% (inactive)	–
